Data taken from PubChem BioAssay AID1159524 (National Center for Advancing Translational Sciences (NCATS), 2015).
Screen size: about 410,000 compounds; about 5,100 (1.2%) were called active. Roughly 8% stayed inconclusive and do not appear here. What follows is part of a selection rich in actives, with near analogues and random picks from the rest. Unmarked numbers belong to inactive results. The call rests on the fitted dose curve; tested in HEK293T cells.

Assay: High Throughput Screening for Foot and Mouth Disease Virus Antivirals; further: read-out not given here; nearly all actives have a fitted effect of over 45% in size
Conditions: FMDV antiviral cell-based qHTS; series mostly up to 57.9 µM; activity change, negative = inhibition: at the top concentration
On the % scale 0 is the no-effect control and ±100 the full control effect; potency means the concentration at half of the fitted maximal effect.

Row | SMILES | activity change, negative = inhibition | Potency
1 | CCC(CC)C(=O)N1CCc2cc(OC)c(OC)cc2C1COc1ccc(F)cc1 (stereo not given) | -11.5% | 
2 | O=C(COc1ccc(S(=O)(=O)N2CCCC2)cc1[N+](=O)[O-])N1CCCCC1 | -21.6% | 
3 | O=S1(=O)CCC(NC(=S)SCc2ccccc2Br)C1 (stereo not given) |  | 15.8 µM (active)
4 | Cc1ccc(S(=O)(=O)c2c(Nc3cccc(Cl)c3)sc(C(=O)c3ccc4c(c3)OCO4)c2N)cc1 | 9.11% | 
5 | Cc1ccc(Cl)cc1NC(=O)CSc1nc2ccccc2nc1Cc1ccccc1 | 0.711% | 
6 | CC(=O)Nc1ccc(NC(=O)CC2CCCC2)cc1 | 55.7% | 
7 | CN1/C(=C\C=C2\N=C(c3ccc(F)cc3)OC2=O)C(C)(C)c2ccccc21 | -28.5% | 
8 | Cn1c(=O)c(-c2ccccc2)nc2cnc(N3CCNCC3)nc21 | 6.27% | 
9 | COc1cccc(-c2cc(NCCc3c[nH]c4ccc(OC)cc34)ncn2)c1 | 11% | 
10 | C/C=C1\C2C=C(C)CC1(N)c1ccc(=O)[nH]c1C2 (stereo not given) | 6.47% [at 97.4 µM] | 
11 | CCOc1ccc(CNC(=O)c2ccc3nc(CC)c(CC)nc3c2)cc1OC | -24.4% | 
12 | COc1ccc(N(Cc2ccc(N(C)C)cc2)C(=O)c2ccc(S(C)(=O)=O)cc2)cc1 | -1.95% | 
13 | COc1ccc(S(=O)(=O)NCc2cccn2Cc2cccc(C)c2)cc1 | 71.6% | 
14 | CCCc1ccc(-c2c(C)sc(NC(=O)c3ccnn3C)c2C#N)cc1 |  | 15.8 µM (active)
15 | COc1ccc(S(=O)(=O)NCC(c2ccc(N(C)C)cc2)N2CCCC2)cc1 (stereo not given) | -22.1% | 
16 | CCNc1ncc2ncc(=O)n(CCc3ccccc3)c2n1 | -17.7% | 
17 | COc1cc(Cl)c(C)cc1Nc1nnc(-n2nc(C)cc2C)c2ccccc12 | -24.8% | 
18 | Cc1ccc(C(=O)Nc2nc(-c3ccccc3)ns2)cc1 | 32.2% | 
19 | CN(C)C(=O)c1ccc(-c2cncnc2Nc2ccccc2)cc1 | -6.02% | 
20 | CC(C)(O)CCC(O)[C@@](C)(O)C1CC[C@]2(O)C3=CC(=O)C4CC(O)C(O)C[C@]4(C)C3CC[C@]12C (stereo not given in full) |  | inactive
21 | COc1ccccc1N1CCN(c2ncnc3sc(C)c(-c4ccccc4)c23)CC1 |  | 20 µM (active)
22 | O=C(c1ccccc1Oc1ccccc1)N1CCN(c2ccc(F)cc2)CC1 | -28% | 
23 | CCN(CC)CCCC(C)Nc1ccnc2cc(Cl)ccc12 (stereo not given) | -1.25% | 

Row | SMILES | activity change, negative = inhibition | Potency
24 | COc1ccc(C2Nc3ccccc3C(=O)N2c2ccc(Cl)cc2)cc1Cn1cc([N+](=O)[O-])cn1 (stereo not given) |  | 100 µM (active)
25 | O=C(CNC(=O)c1ccc(Br)o1)NCC1CCCO1 (stereo not given) | -17% | 
26 | O=C(Nc1ccccc1)N[C@H]1C[C@H](C(=O)O)Nc2cc(Cl)cc(Cl)c21 | -14.8% | 
27 | COc1cccc(Cn2c(=O)c(CCc3ccccc3)nc3cnc(N(C)C)nc32)c1 | -7.95% | 
28 | COc1ccc2c3c1OC1CC(O)C=C[C@@]31CCN(C)C2 (stereo not given in full) | -8.42% | 
29 | N#Cc1nc(-c2ccc(OCc3ccccc3)cc2)oc1NCCCN1CCOCC1 |  | 39.8 µM (active)
30 | Cc1ccnc(NS(=O)(=O)c2ccc(NC(=O)c3ccc(S(=O)(=O)N(C)C)cc3)cc2)n1 | -8.59% | 
31 | O=C(NCc1ccc(Cl)cc1)c1ccc2c(c1)nnn2C1CCCC1 | -14.3% | 
32 | COc1ccccc1-c1ccnc(-n2ncc(C(=O)NCCc3ccncc3)c2C)n1 | 19% | 
33 | CC(C)[C@H](CO)Nc1nc(Nc2cc(N)cc(Cl)c2)c2ncn(C(C)C)c2n1 | -25.5% | 
34 | NS(=O)(=O)c1ccc(NC(=O)COC(=O)C2(c3ccc(F)cc3)CCCC2)cc1 |  | 17.8 µM (active)
35 | CCc1ccccc1NC(=O)Cn1c(=O)n(CC2CCC(C(=O)NCCc3ccccc3)CC2)c(=O)c2ccccc21 (stereo not given) | 0.675% | 
36 | OC(CN=c1sc2ccccc2n1CC(O)COc1ccccc1)COc1ccccc1 (stereo not given) |  | 20 µM (active)
37 | CCCS(=O)(=O)N1CCC(C(=O)NCCc2ccc(OC)c(OC)c2)CC1 | -16.7% | 
38 | O=C(c1cnccn1)N1CCC2(CCN(Cc3cc(C(F)(F)F)cc(C(F)(F)F)c3)CC2)CC1 | -16.3% | 
39 | COc1ccc(Nc2cc(C(=O)NCCCN(C)c3ccccc3)c3ccccc3n2)c(OC)c1 | -28% | 
40 | CNc1ncnc2ccc(-c3cccc(NS(C)(=O)=O)c3)cc12 | -18.8% | 
41 | CCOc1ccc(/C=C(\C#N)c2nc3ccccc3c(=O)[nH]2)cc1OC | 10.8% | 
42 | Cc1ccccc1OCC(=O)Nc1ccc(N2CCN(C(=O)C(C)C)CC2)c(Cl)c1 |  | 14.1 µM (active)
43 | O=C(c1csnn1)N1CCC[C@@]2(CCN(c3cccc(-c4ccccc4)c3)C2)C1 | -16.6% | 
44 | O=C(c1cnccn1)N1CCC2(CCCN(Cc3ccccc3)C2)CC1 | -5.51% | 
45 | Cc1csc(OCC(=O)Nc2ccc(C)c(C)c2)n1 | 7.56% | 
